Reference: PubChem BioAssay (Tox21)
Records with an inconclusive call do not appear. Calls of active or inactive are those of the source. Unless noted, calls follow the shape of the dose curve; as a rule, active = well fitted curve in the direction sought with a large enough effect in the repeat runs; inconclusive = weak or mixed curves; inactive = no such curve, though single readings can be large; an effect the other way counts as inactive or inconclusive.

Legend:
[1] = qHTS assay to identify aromatase inhibitors - cell viability counter screen (AID 743084);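 also: cells stimulated with testosterone during compound exposure; nearly all actives have a fitted effect of over 55% in size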
[2] = target: Aryl hydrocarbon receptor (Homo sapiens) (UniProt P35869); test: qHTS assay to identify small molecule that activate the aryl hydrocarbon receptor (AhR) signaling pathway (AID 743085); also: nearly all actives have a fitted effect of over 15% in size; also: potency is read from the fitted curve at half-maximal effect;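 as to activation: HG2L7.5c1 human HepG2 liver cells with stably integrated DRE-driven firefly reporter; series mostly up to about 70 µM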
Aryl hydrocarbon receptor (Homo sapiens), sequence (P35869 whole entry, looked up): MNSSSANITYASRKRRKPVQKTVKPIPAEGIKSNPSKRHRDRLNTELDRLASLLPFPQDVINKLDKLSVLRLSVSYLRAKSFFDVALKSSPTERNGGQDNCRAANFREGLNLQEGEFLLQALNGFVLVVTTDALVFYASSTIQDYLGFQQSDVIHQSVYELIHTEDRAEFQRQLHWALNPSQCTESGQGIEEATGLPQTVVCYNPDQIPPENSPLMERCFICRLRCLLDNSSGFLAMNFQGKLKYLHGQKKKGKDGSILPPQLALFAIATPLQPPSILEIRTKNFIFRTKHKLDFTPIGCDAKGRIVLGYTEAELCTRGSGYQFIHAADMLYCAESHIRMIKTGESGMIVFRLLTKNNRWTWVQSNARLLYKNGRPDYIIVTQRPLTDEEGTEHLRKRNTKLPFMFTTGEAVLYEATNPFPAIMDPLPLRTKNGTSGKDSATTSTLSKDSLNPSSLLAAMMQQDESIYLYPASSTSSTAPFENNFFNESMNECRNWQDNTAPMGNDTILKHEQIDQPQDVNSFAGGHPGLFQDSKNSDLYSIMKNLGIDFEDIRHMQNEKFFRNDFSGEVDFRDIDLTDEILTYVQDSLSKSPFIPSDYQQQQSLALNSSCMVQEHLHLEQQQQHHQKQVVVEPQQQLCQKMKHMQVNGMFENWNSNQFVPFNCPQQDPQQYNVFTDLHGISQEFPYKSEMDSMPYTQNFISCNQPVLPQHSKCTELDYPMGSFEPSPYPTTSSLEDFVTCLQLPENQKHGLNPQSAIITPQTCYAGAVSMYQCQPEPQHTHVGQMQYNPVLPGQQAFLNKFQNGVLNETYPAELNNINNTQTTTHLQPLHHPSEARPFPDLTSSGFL
Summary of the method: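 Steps: seed HepG2-AhR-luc cells; allow 5 h at 37C; pin-transfer test compound or vehicle; incubate 24 h at 37C; add viability dye (30 min, 37C) and read fluorescence; add luciferase substrate (30 min, RT) and read luminescence.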

[3] = qHTS assay to identify small molecule that activate the aryl hydrocarbon receptor (AhR) signaling pathway - cell viability counter screen (AID 743086);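 also: HepG2 liver cells carrying the AhR DRE luciferase reporter; series mostly up to about 70 µM; nearly all actives have a fitted effect of over 45% in size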
Summary of the method: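 HepG2-AhR-luc (HG2L7.5c1) cells, 4000/well, were preincubated 5 h at 37C, exposed to compound in qHTS format for 24 hr at 37C, then given CellTiter-Fluor for 30 min; viability was read as fluorescence in the reporter wells.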

[4] = target: Peroxisome proliferator-activated receptor gamma (Homo sapiens) (UniProt P37231); test: qHTS assay to identify small molecule agonists of the peroxisome proliferator-activated receptor gamma (PPARg) signaling pathway (AID 743094; active = well fitted activation curve with a large enough effect in the signal ratio in the repeat runs, not every such curve was filed as active; the % refers to the signal ratio)
Peroxisome proliferator-activated receptor gamma (Homo sapiens), sequence (P37231 whole entry, looked up): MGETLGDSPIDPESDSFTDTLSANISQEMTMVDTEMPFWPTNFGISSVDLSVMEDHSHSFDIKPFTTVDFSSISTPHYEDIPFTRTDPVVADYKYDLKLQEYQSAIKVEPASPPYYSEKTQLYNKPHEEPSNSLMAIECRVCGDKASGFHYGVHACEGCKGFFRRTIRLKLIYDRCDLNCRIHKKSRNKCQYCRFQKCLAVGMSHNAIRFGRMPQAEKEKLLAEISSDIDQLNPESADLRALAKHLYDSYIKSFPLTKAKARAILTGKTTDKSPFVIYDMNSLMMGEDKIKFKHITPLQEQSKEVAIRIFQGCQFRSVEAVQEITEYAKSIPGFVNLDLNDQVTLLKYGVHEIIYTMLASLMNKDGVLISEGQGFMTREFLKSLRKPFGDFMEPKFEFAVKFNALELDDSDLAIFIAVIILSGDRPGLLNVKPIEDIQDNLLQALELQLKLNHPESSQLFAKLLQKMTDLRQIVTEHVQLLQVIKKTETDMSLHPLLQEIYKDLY
Summary of the method: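 GeneBLAzer PPARg UAS-bla HEK293H cells were plated, rested 5 h, then exposed to compounds for 17 h at 37C. Beta-lactamase activity was read by LiveBLAzer B/G FRET substrate fluorescence after 1 h at room temperature.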

[5] = target: Peroxisome proliferator-activated receptor gamma (Homo sapiens) (UniProt P37231); test: qHTS assay to identify small molecule antagonists of the peroxisome proliferator-activated receptor gamma (PPARg) signaling pathway (AID 743191; calls by dose curve; also: nearly all actives have a fitted effect of over 30% in size; also: potency is read from the fitted curve at half-maximal effect; as to ratio activity, negative = inhibition: series mostly up to about 63 µM)
Summary of the method: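 GeneBLAzer PPARg UAS-bla HEK293H cells carrying a UAS-driven beta-lactamase reporter were plated at 3000 cells/well, preincubated 5 h at 37C, then given compound for 17 h at 37C; LiveBLAzer B/G FRET substrate was read after 1 h at room temperature.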

[6] = qHTS assay to identify small molecule antagonists of the peroxisome proliferator-activated receptor gamma (PPARg) signaling pathway - cell viability counter screen (AID 743194); also: nearly all actives have a fitted effect of over 55% in size
Summary of the method: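 PPARg-UAS-bla HEK293H cells were plated, rested 5 h at 37 C, then treated with compounds plus rosiglitazone (50 nM final) for 17 h at 37 C; viability was then read by CellTiter-Glo luminescence after 30 min at room temperature.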

[7] = qHTS assay for small molecule agonists of the antioxidant response element (ARE) signaling pathway (AID 743202; active = well fitted activation curve with a large enough effect in the signal ratio in the repeat runs, not every such curve was filed as active; the % refers to the signal ratio; also: potency is read from the fitted curve at half-maximal effect)
Summary of the method: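 Compounds delivered in DMSO to ARE-bla HepG2 cells (2,000 cells/well, pre-incubated 5 h) and left 16 h at 37 C. LiveBLAzer B/G FRET substrate then added for 2 h at RT before fluorescence reading.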

[8] = qHTS assay for small molecule agonists of the antioxidant response element (ARE) signaling pathway - cell viability counter screen (AID 743203; calls by dose curve; also: nearly all actives have a fitted effect of over 55% in size)
Summary of the method: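 ARE-bla HepG2 cells were plated, rested 5 h at 37C/5% CO2, then exposed to compounds in DMSO for 16 h. Viability was read as CellTiter-Glo luminescence after 30 min at room temperature, in the same wells as the ARE screen.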

[9] = qHTS assay for small molecule activators of the heat shock response signaling pathway (AID 743210; active = well fitted activation curve with a large enough effect in the signal ratio in the repeat runs, with a control signal flat, not every such curve was filed as active; the % refers to the signal ratio;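 also: HeLa cells with beta-lactamase reporter driven by heat shock elements; series mostly up to about 63 µM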)
Summary of the method: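 Reporter gene assay: HeLa cells stably bearing an HSE-bla construct, compound treatment 5 h at 37 C, LiveBLAzer substrate 2.5 h at RT, fluorescence intensity.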

[10] = qHTS assay for small molecule activators of the heat shock response signaling pathway - cell viability counter screen (AID 743209); also: nearly all actives have a fitted effect of over 50% in size
Summary of the method: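 HSE-bla HeLa cells plated overnight, then exposed to Tox21 compounds (23 nL in DMSO) for 5 h at 37 C. After the bla reporter read, CellTiter-Glo was added in the same wells and luminescence read after 30 min at room temperature.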
% is scaled to controls: 0 for no effect and ±100 for the full control effect.

CC(=O)O[C@H]1C[C@@H]2CC[C@@H]3[C@H](CC[C@@]4(C)[C@H]3C[C@H]([N+]3(C)CCCCC3)[C@@H]4OC(C)=O)[C@@]2(C)C[C@@H]1N1CCCCC1
inactive: Potency [1] | Potency [2] | Potency [3] | Potency [4] | Potency [5] | Potency [6] | Potency [7] | Potency [8] | outcome [9]

Oc1ccc(Sc2ccc(O)cc2)cc1
inactive: Potency [1] | Potency [2] | Potency [3] | Potency [4] | Potency [6] | Potency [10]
active: Potency [5] 16.2 µM | Potency [7] 22.8 µM

CC(=O)OCCc1ccccc1
inactive: Potency [1] | Potency [2] | Potency [3] | Potency [4] | Potency [5] | Potency [6] | Potency [7] | Potency [8] | Potency [10]

COC(=O)C(C)=O
inactive: Potency [1] | Potency [2] | Potency [3] | Potency [4] | Potency [5] | Potency [6] | Potency [7] | Potency [8] | Potency [10] | outcome [9]

CCCCOC(O)CC (stereo unspecified)
inactive: Potency [1] | Potency [2] | Potency [3] | Potency [4] | Potency [5] | Potency [6] | Potency [7] | Potency [8] | Potency [10] | outcome [9]

CCN(CCO)CCCC(C)Nc1ccnc2cc(Cl)ccc12 (stereo unspecified)
inactive: Potency [1] | Potency [2] | Potency [3] | Potency [4] | ratio activity, negative = inhibition [5] -5.98% [at 5.95 µM] | activity change, negative = cytotoxicity [6] 0.825% [at 5.95 µM] | activation [7] -5.09% [at 8.36 µM] | viability change, negative = cytotoxic [8] -9.02% [at 8.36 µM] | activity change, negative = cytotoxicity [10] -18.6% [at 5.95 µM] | activation [9] -0.125% [at 5.95 µM]

COCCOCCOCCOCCOC
inactive: Potency [1] | Potency [2] | Potency [3] | Potency [4] | Potency [5] | Potency [6] | Potency [7] | Potency [8] | Potency [10]

CC(=O)c1c(C)c([N+](=O)[O-])c(C(C)(C)C)c([N+](=O)[O-])c1C
inactive: Potency [1] | Potency [2] | Potency [3] | Potency [4] | Potency [5] | Potency [6] | Potency [7] | Potency [8] | Potency [10]

Cn1c(N)nc2nc[nH]c2c1=O
inactive: Potency [1] | Potency [2] | Potency [3] | Potency [4] | Potency [5] | Potency [6] | Potency [7] | Potency [8] | Potency [10]

CCOC(=S)SSC(=S)OCC
inactive: Potency [1] | Potency [2] | Potency [3] | Potency [4] | Potency [5] | Potency [6] | Potency [7] | Potency [8] | Potency [10] | outcome [9]

CCN(CC)C(C)=O
inactive: Potency [1] | Potency [2] | Potency [3] | Potency [4] | Potency [5] | Potency [6] | Potency [7] | Potency [8] | Potency [10] | outcome [9]

CC(=O)/C(C)=C/C1C(C)=CCCC1(C)C (stereo unspecified)
inactive: Potency [1] | Potency [2] | Potency [3] | Potency [4] | Potency [5] | Potency [6] | Potency [7] | Potency [8] | Potency [10]

CC(CN)CCCN (stereo unspecified)
inactive: Potency [1] | Potency [2] | Potency [3] | Potency [4] | Potency [5] | Potency [6] | Potency [7] | Potency [8] | Potency [10] | outcome [9]

CCCCCCCCCCCCCCCCCBr
inactive: Potency [1] | Potency [2] | Potency [3] | Potency [4] | Potency [5] | Potency [6] | Potency [7] | Potency [10]

COc1ccc(C(C)=O)cc1
inactive: Potency [1] | Potency [2] | Potency [3] | Potency [4] | Potency [5] | Potency [6] | Potency [8] | Potency [10]

CCCCCCCCCCCCCCCC(=O)OC/C=C(C)/C=C/C=C(C)/C=C/C1=C(C)CCCC1(C)C
inactive: Potency [1] | Potency [2] | Potency [3] | Potency [4] | Potency [5] | Potency [6] | Potency [8] | Potency [10]

Cc1ccc(C(C)c2ccc(C)c(C)c2)cc1C
inactive: Potency [1] | Potency [2] | Potency [3] | Potency [4] | Potency [5] | Potency [6] | Potency [8] | Potency [10] | outcome [9]

O=c1c2ccccc2nnn1CCl
inactive: Potency [1] | Potency [2] | Potency [3] | Potency [4] | Potency [5] | Potency [10] | outcome [9]

Cc1ccccc1N=Nc1ccc(N=Nc2c(O)ccc3ccccc23)c(C)c1
inactive: Potency [1] | Potency [3] | Potency [4] | Potency [5] | Potency [6] | Potency [8] | Potency [10] | outcome [9]
active: Potency [2] 13.3 µM

COCCO
inactive: Potency [1] | Potency [2] | Potency [3] | Potency [4] | Potency [6] | Potency [7] | Potency [8] | Potency [10]

C=CC[N+]1([C@H]2C[C@H]3[C@@H]4CC[C@H]5C[C@H](OC(C)=O)[C@@H](N6CCCCC6)C[C@]5(C)[C@H]4CC[C@]3(C)[C@H]2OC(=O)CC)CCCCC1
inactive: Potency [1] | Potency [2] | Potency [3] | Potency [4] | Potency [5] | Potency [6] | Potency [7] | Potency [10] | outcome [9]

CC(C)NCC(O)c1cc(O)cc(O)c1 (stereo unspecified)
inactive: Potency [1] | Potency [2] | Potency [3] | Potency [4] | Potency [5] | Potency [6] | Potency [10] | outcome [9]

NCCCOCCOCCOCCCN
inactive: Potency [1] | Potency [2] | Potency [3] | Potency [4] | Potency [5] | Potency [6] | Potency [8] | Potency [10] | outcome [9]

O=C(NN1CCCC1)NS(=O)(=O)c1ccc(Cl)cc1
inactive: Potency [1] | Potency [2] | Potency [3] | Potency [4] | Potency [5] | Potency [7] | Potency [8] | Potency [10] | outcome [9]

CCCCCC/C=C/C=O
inactive: Potency [1] | Potency [2] | Potency [3] | Potency [4] | Potency [6] | Potency [7] | Potency [8] | Potency [10]

Cc1ccc(O)c([C@H](CCN(C(C)C)C(C)C)c2ccccc2)c1
inactive: Potency [1] | Potency [2] | Potency [3] | Potency [4] | Potency [5] | Potency [6] | Potency [8] | Potency [10] | outcome [9]
